Results reported in PubChem BioAssay (NCI).
The panel holds about 83,000 compounds, 20% with a hit somewhere; the sample as a whole holds those more often.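 Method: cells in 96-well plates; compound added at one concentration; 48 h incubation; percent growth measured; values under 10 scored active.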 Active and inactive are the calls of the source.

Experiments:
Experiment in all cases: NCI-60 one-dose screen, 48 h (100 = growth as untreated, 0 = no growth, -100 = all killed)
Conditions in all cases: 10 µM unless noted
SR leukemia = system: SR leukemia
RPMI-8226 leukemia = system: RPMI-8226 leukemia
OVCAR-8 ovarian = system: OVCAR-8 ovarian
OVCAR-5 ovarian = system: OVCAR-5 ovarian
OVCAR-4 ovarian = system: OVCAR-4 ovarian
SK-OV-3 ovarian = system: SK-OV-3 ovarian
IGROV1 ovarian = system: IGROV1 ovarian
HS 578T breast = system: HS 578T breast
T-47D breast = system: T-47D breast
BT-549 breast = system: BT-549 breast
MDA-MB-435 melanoma = system: MDA-MB-435 melanoma
SW-620 colon = system: SW-620 colon
MCF7 breast = system: MCF7 breast
HCT-116 colon = system: HCT-116 colon
HCC-2998 colon = system: HCC-2998 colon
KM12 colon = system: KM12 colon
NCI/ADR-RES ovarian = system: NCI/ADR-RES ovarian
OVCAR-3 ovarian = system: OVCAR-3 ovarian

Measured: growth

O=C1C(SCc2ccccc2)=C(Cl)CN1c1ccc(Cl)cc1
active: SR leukemia 1.35%
inactive: RPMI-8226 leukemia 88.8% | OVCAR-8 ovarian 95.2% | OVCAR-5 ovarian 109% | OVCAR-4 ovarian 103% | SK-OV-3 ovarian 117% | IGROV1 ovarian 104% | HS 578T breast 100% | T-47D breast 50.4% | BT-549 breast 109% | MDA-MB-435 melanoma 100% | SW-620 colon 101% | MCF7 breast 25.7% | HCT-116 colon 89.7% | HCC-2998 colon 95.9% | KM12 colon 99.1%

O=C(N/N=C\c1ccc([N+](=O)[O-])cc1)c1ccc2nc(-c3ccc(Br)cc3)[nH]c2c1
inactive: OVCAR-8 ovarian 13.5% | OVCAR-5 ovarian 44.8% | OVCAR-4 ovarian 21.3% | SK-OV-3 ovarian 45% | IGROV1 ovarian 18% | HS 578T breast 23.2% | MDA-MB-435 melanoma 23.9% | KM12 colon 11.7%
active: SR leukemia -3.17% | RPMI-8226 leukemia 6.03% | T-47D breast 9.87% | BT-549 breast 6.72% | SW-620 colon 5.34% | MCF7 breast -4.44% | HCT-116 colon -37.2% | HCC-2998 colon 5.66%

Cc1ccc(Nc2nc(SC(C)C)nc(-c3ccccc3)c2C#N)cc1
inactive: SR leukemia 102% | RPMI-8226 leukemia 99% | OVCAR-8 ovarian 97% | OVCAR-5 ovarian 81.8% | OVCAR-4 ovarian 87.3% | SK-OV-3 ovarian 96.2% | IGROV1 ovarian 91% | HS 578T breast 87.8% | T-47D breast 88.4% | BT-549 breast 79.6% | MDA-MB-435 melanoma 102% | SW-620 colon 89.2% | MCF7 breast 92.3% | HCT-116 colon 92.1% | HCC-2998 colon 88.2% | KM12 colon 96.1%

CC(C)Sc1nc(-c2ccccc2)c(C#N)c(N2CCOCC2)n1
active: OVCAR-4 ovarian 2.36%
inactive: SR leukemia 78.9% | RPMI-8226 leukemia 90.7% | OVCAR-8 ovarian 69.3% | OVCAR-5 ovarian 59.8% | SK-OV-3 ovarian 86.8% | HS 578T breast 50% | NCI/ADR-RES ovarian 71.1% | T-47D breast 68.5% | BT-549 breast 111% | MDA-MB-435 melanoma 88% | SW-620 colon 74.2% | HCT-116 colon 43.5% | HCC-2998 colon 69.5% | KM12 colon 88.3%

C#Cc1cc(C(=O)Nc2ccc(CNCCN3CCOCC3)c(C(F)(F)F)c2)ccc1C
inactive: SR leukemia 67.8% | RPMI-8226 leukemia 74.5% | OVCAR-8 ovarian 105% | OVCAR-5 ovarian 98.6% | OVCAR-4 ovarian 79.1% | SK-OV-3 ovarian 94.1% | OVCAR-3 ovarian 94.1% | HS 578T breast 81.4% | NCI/ADR-RES ovarian 94.3% | T-47D breast 82.1% | MDA-MB-435 melanoma 94.9% | SW-620 colon 97.5% | MCF7 breast 83.5% | HCT-116 colon 90.2% | HCC-2998 colon 102% | KM12 colon 96.2%

C/C(=N/N)c1nnn(-c2ccc(Br)cc2)c1C
inactive: SR leukemia 96% | RPMI-8226 leukemia 105% | OVCAR-8 ovarian 102% | OVCAR-5 ovarian 93.2% | OVCAR-4 ovarian 110% | SK-OV-3 ovarian 109% | HS 578T breast 102% | NCI/ADR-RES ovarian 104% | T-47D breast 102% | BT-549 breast 102% | MDA-MB-435 melanoma 102% | SW-620 colon 105% | MCF7 breast 77.6% | HCT-116 colon 103% | HCC-2998 colon 107% | KM12 colon 99.4%

COC(=O)c1cccc(NC2=C(Cl)C(=O)C(C)=C(C)C2=O)c1
inactive: SR leukemia 30% | RPMI-8226 leukemia 58.3% | OVCAR-8 ovarian 99.4% | OVCAR-5 ovarian 101% | SK-OV-3 ovarian 106% | OVCAR-3 ovarian 94.2% | HS 578T breast 88.1% | NCI/ADR-RES ovarian 98.2% | BT-549 breast 96.2% | MDA-MB-435 melanoma 104% | SW-620 colon 103% | MCF7 breast 82% | HCT-116 colon 70.1% | HCC-2998 colon 98.2% | KM12 colon 49.2%
active: OVCAR-4 ovarian -36.7% | T-47D breast -18.1%

Cc1cc2nc(C(Cl)Cl)nc(-c3ccc(S(=O)(=O)N(C)C)cc3)n2n1
inactive: SR leukemia 11.8% | RPMI-8226 leukemia 55.3% | OVCAR-8 ovarian 33.9% | OVCAR-5 ovarian 67.3% | OVCAR-4 ovarian 57.2% | SK-OV-3 ovarian 50.5% | OVCAR-3 ovarian 78.4% | HS 578T breast 72.7% | NCI/ADR-RES ovarian 26.3% | T-47D breast 69.8% | BT-549 breast 38.5% | MDA-MB-435 melanoma 47% | SW-620 colon 18.2% | MCF7 breast 62.1% | HCT-116 colon 18.2% | HCC-2998 colon 47.6% | KM12 colon 39.1%

C#CCN(C)CCCOc1ccc(NCc2ccc(C(=O)NO)cc2)cc1Cl
inactive: SR leukemia 15.7% | OVCAR-8 ovarian 14.7% | OVCAR-5 ovarian 23.4% | OVCAR-4 ovarian 31.3% | OVCAR-3 ovarian 24.3% | HS 578T breast 25% | BT-549 breast 75.4% | SW-620 colon 12.2% | MCF7 breast 18% | HCT-116 colon 10.7% | HCC-2998 colon 32.7% | KM12 colon 24.2%
active: RPMI-8226 leukemia 9.94% | SK-OV-3 ovarian -4.09% | NCI/ADR-RES ovarian 7.57% | T-47D breast 0.446% | MDA-MB-435 melanoma 9.64%

O=C(N/N=C\c1ccc(F)cc1)c1ccc2nc(-c3ccc(Br)cc3)[nH]c2c1
active: SW-620 colon 2.87% | MCF7 breast 9.41% | HCT-116 colon -21%
inactive: SR leukemia 41.3% | RPMI-8226 leukemia 63.5% | OVCAR-8 ovarian 27.4% | OVCAR-5 ovarian 63.3% | OVCAR-4 ovarian 12.5% | SK-OV-3 ovarian 90.9% | HS 578T breast 36.1% | NCI/ADR-RES ovarian 68.2% | T-47D breast 75.6% | BT-549 breast 73.5% | MDA-MB-435 melanoma 40.7% | HCC-2998 colon 31.3% | KM12 colon 16%

CN1CCN(Cc2ccc(NC(=O)c3cncc(C#Cc4cnc5ccc(N)nn45)c3)cc2C(F)(F)F)CC1
inactive: RPMI-8226 leukemia 24.7% | OVCAR-8 ovarian 16.5% | OVCAR-5 ovarian 32% | OVCAR-4 ovarian 46.1% | SK-OV-3 ovarian 45.3% | HS 578T breast 20.6% | NCI/ADR-RES ovarian 89.8% | T-47D breast 60.5% | BT-549 breast 38.7% | MDA-MB-435 melanoma 40.5% | HCC-2998 colon 20.7%
active: SR leukemia 5.19% | SW-620 colon 0.667% | MCF7 breast -19.7% | HCT-116 colon 1.19% | KM12 colon 3.48%

C=C1CCc2nc(SCC(=O)O)ccc2N1
inactive: SR leukemia 115% | RPMI-8226 leukemia 114% | OVCAR-8 ovarian 105% | OVCAR-5 ovarian 97.1% | OVCAR-4 ovarian 104% | SK-OV-3 ovarian 98.8% | OVCAR-3 ovarian 117% | HS 578T breast 101% | NCI/ADR-RES ovarian 98.8% | T-47D breast 98.5% | BT-549 breast 114% | MDA-MB-435 melanoma 101% | SW-620 colon 106% | HCT-116 colon 98% | HCC-2998 colon 103% | KM12 colon 102%

COc1ccc(C2C(C#N)=C(/N=C/c3ccc(Cl)cc3)Oc3c2sc2c(C)cccc32)cc1 (stereo unspecified)
active: HS 578T breast -4.66% | MDA-MB-435 melanoma -23.5%
inactive: SR leukemia 16.5% | RPMI-8226 leukemia 22.6% | OVCAR-8 ovarian 23.4% | OVCAR-5 ovarian 34.9% | OVCAR-4 ovarian 76.5% | SK-OV-3 ovarian 42.8% | NCI/ADR-RES ovarian 11.2% | T-47D breast 17.9% | BT-549 breast 49.5% | SW-620 colon 31.2% | MCF7 breast 21.5% | HCT-116 colon 13.4% | HCC-2998 colon 16.7% | KM12 colon 23.1%

O=C1c2ccccc2C23C(=C(c4cncnc4)c4ccccc42)CCCN13 (stereo unspecified)
inactive: SR leukemia 96.1% | RPMI-8226 leukemia 103% | OVCAR-8 ovarian 104% | OVCAR-5 ovarian 96.5% | OVCAR-4 ovarian 93.3% | SK-OV-3 ovarian 118% | HS 578T breast 95% | NCI/ADR-RES ovarian 103% | T-47D breast 93.3% | BT-549 breast 120% | MDA-MB-435 melanoma 94.6% | SW-620 colon 103% | MCF7 breast 103% | HCT-116 colon 97.9% | HCC-2998 colon 103% | KM12 colon 96.6%

CC(=O)c1c([Si](C)(C)C)c2cc(C#N)ccn2c1C(=O)c1ccc(Br)cc1
inactive: SR leukemia 87.9% | RPMI-8226 leukemia 92.1% | OVCAR-8 ovarian 94.8% | OVCAR-5 ovarian 79% | OVCAR-4 ovarian 76.2% | SK-OV-3 ovarian 98.3% | HS 578T breast 79.3% | NCI/ADR-RES ovarian 88.6% | T-47D breast 73.8% | BT-549 breast 97.5% | MDA-MB-435 melanoma 92.5% | SW-620 colon 87.2% | MCF7 breast 82.5% | HCT-116 colon 56% | HCC-2998 colon 89.9% | KM12 colon 88.3%

Cn1c(SCC(=O)c2ccco2)nc2ccccc2c1=O
inactive: SR leukemia 91.5% | RPMI-8226 leukemia 93.4% | OVCAR-8 ovarian 101% | OVCAR-5 ovarian 111% | OVCAR-4 ovarian 95.5% | SK-OV-3 ovarian 107% | OVCAR-3 ovarian 107% | HS 578T breast 104% | NCI/ADR-RES ovarian 105% | T-47D breast 55.3% | BT-549 breast 96.5% | MDA-MB-435 melanoma 105% | SW-620 colon 111% | HCT-116 colon 102% | HCC-2998 colon 112% | KM12 colon 86.3%

Cc1ccccc1Nc1nc(SC(C)C)nc(-c2ccccc2)c1C#N
active: HCT-116 colon 2.97%
inactive: SR leukemia 89.6% | RPMI-8226 leukemia 83.8% | OVCAR-8 ovarian 19.9% | OVCAR-5 ovarian 71.9% | OVCAR-4 ovarian 13.4% | SK-OV-3 ovarian 94.3% | HS 578T breast 63.1% | NCI/ADR-RES ovarian 34.7% | T-47D breast 88.1% | BT-549 breast 97.1% | MDA-MB-435 melanoma 44.9% | SW-620 colon 43.1% | MCF7 breast 51.6% | HCC-2998 colon 86.4% | KM12 colon 94.2%

Cc1ccc(C)c(NC2=C(Cl)C(=O)c3nc(C)ccc3C2=O)c1
inactive: SK-OV-3 ovarian 93% | HCC-2998 colon 17.7% | KM12 colon 36.7%
active: SR leukemia 1.99% | RPMI-8226 leukemia -41.9% | OVCAR-8 ovarian 9.92% | OVCAR-5 ovarian -71.8% | OVCAR-4 ovarian -96% | OVCAR-3 ovarian -97.4% | HS 578T breast -24.8% | NCI/ADR-RES ovarian -6.86% | T-47D breast -58% | BT-549 breast -5.46% | MDA-MB-435 melanoma -82.4% | SW-620 colon -49.2% | MCF7 breast -58.5% | HCT-116 colon -74.1%
